Results as given in paper PMC7826789 (International Journal of Molecular Sciences, 2021).

Key:
Conditions in all cases: Compound Concentration (nM):1000
CDK3 = system: CDK3
CDK4-cyclinD1 = system: CDK4-cyclinD1
CDK4-cyclinD3 = system: CDK4-cyclinD3
CDK4 = system: CDK4
CDK5 = system: CDK5
CDK7 = system: CDK7
CDK8 = system: CDK8
CDK9 = system: CDK9
CDKL1 = system: CDKL1
CDKL2 = system: CDKL2
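Also: KINOMEscan scanMAX binding as percent activity remaining versus control; lower means stronger binding.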

| Structure (SMILES) | Percent Control (CDK3) [%] | Percent Control (CDK4-cyclinD1) [%] | Percent Control (CDK4-cyclinD3) [%] | Percent Control (CDK4) [%] | Percent Control (CDK5) [%] | Percent Control (CDK7) [%] | Percent Control (CDK8) [%] | Percent Control (CDK9) [%] | Percent Control (CDKL1) [%] | Percent Control (CDKL2) [%] |
| --- | --- | --- | --- | --- | --- | --- | --- | --- | --- | --- |
| COc1cccc(-n2ncc3c(N/N=C/c4ccncc4)ncnc32)c1 [GW784752X] | 100 | 49 | 72 | 93 | 90 | 8.1 | 100 | 100 | 51 | 46 |
| Cl.O=C(Nc1ccc(Oc2ccc3[nH]c(NC(=O)c4ccco4)nc3c2)cc1)Nc1cc(C(F)(F)F)ccc1F [GW683134A] | 100 | 100 | 100 | 100 | 100 | 12 | 100 | 100 | 77 | 6.5 |
| C[C@@H](Oc1cc(-n2cnc3ccc(OC4CCN(C)CC4)cc32)sc1C(N)=O)c1ccccc1Cl [GSK579289A] | 90 | 100 | 69 | 94 | 100 | 70 | 100 | 100 | 53 | 100 |
| Cl.O=S1CCN(Cc2ccc(-c3ccc4ncnc(Nc5ccc(OCc6ccccc6)c(F)c5)c4c3)o2)CC1 [GW576924A] | 100 | 100 | 100 | 100 | 100 | 100 | 86 | 100 | 100 | 100 |
| COc1cc(C)c(N(C)C(=O)CN(C)C)cc1Nc1nc(Nc2cccc(F)c2C(N)=O)c2cc[nH]c2n1 [GSK2219385] | 92 | 89 | 100 | 90 | 100 | 73 | 100 | 100 | 79 | 100 |
| COc1ccc2[nH]c3c4[nH]c5ccc(OC)cc5c4c4c(c3c2c1)C(=O)NC4=O [GW296115X] | 100 | 82 | 74 | 100 | 75 | 56 | 87 | 58 | 75 | 92 |
| CN(C)c1cc2c(Nc3ccc4c(cnn4Cc4ccccc4)c3)ncnc2cn1 [GW282974X] | 100 | 81 | 84 | 89 | 39 | 82 | 100 | 100 | 75 | 100 |
| Nc1ncnc2occ(-c3ccc(NC(=O)Nc4cc(C(F)(F)F)ccc4F)cc3)c12 [GW770249X] | 39 | 96 | 100 | 100 | 63 | 4.4 | 0 | 70 | 93 | 31 |
| O=C1Nc2ccc(C(=O)c3ccco3)cc2C1=Cc1cc(Cl)c(O)c(Cl)c1 [GW406108X] | 100 | 78 | 94 | 94 | 89 | 76 | 80 | 100 | 88 | 100 |
| Cl.c1ccc(Cc2nc3ccc(Nc4ncnc5ccccc45)cc3[nH]2)cc1 [GR269666A] | 100 | 93 | 100 | 93 | 100 | 100 | 88 | 100 | 100 | 100 |
| CN(C)CCNC(=O)Nc1ccc(N(C)c2ccnc(Nc3ccc(CS(C)(=O)=O)cc3)n2)cc1.Cl [GW830900A] | 100 | 81 | 100 | 97 | 85 | 65 | 75 | 98 | 88 | 28 |
| CC1=C(C(=O)Nc2ccc3[nH]ncc3c2)C(c2ccc3ccccc3c2)CC(=O)N1 (centres unmarked) [GSK270822A] | 99 | 63 | 94 | 94 | 100 | 88 | 71 | 100 | 91 | 93 |
| NS(=O)(=O)c1ccc(N/N=C2\C(=O)Nc3ccc(C(=O)NCCc4c[nH]cn4)cc32)cc1 [GW300660X] | 100 | 12 | 30 | 100 | 100 | 33 | 100 | 100 | 55 | 100 |
| COC(=O)Nc1nc2ccc(Oc3ccc(NC(=O)Nc4cc(C(F)(F)F)ccc4F)cc3)cc2s1.Cl [GW693917A] | 100 | 96 | 90 | 100 | 100 | 9.3 | 20 | 86 | 73 | 0 |
| Cl.O=C(O[C@H]1CN[C@H](C#Cc2cc3ncnc(Nc4ccc5c(cnn5Cc5ccccc5)c4)c3s2)C1)N1CCOCC1 [GSK200398A] | 100 | 68 | 100 | 100 | 100 | 78 | 84 | 87 | 88 | 92 |
| O=C(Nc1n[nH]c2nc(-c3ccc(O)cc3)c(Br)cc12)C1CC1 [SB-725317] | 16 | 2.5 | 4.4 | 100 | 100 | 19 | 100 | 95 | 98 | 60 |
| COc1ccc2c(-c3ccnc(Nc4cccc(OC(F)(F)F)c4)n3)cnn2n1 [GW810372X] | 100 | 90 | 74 | 83 | 100 | 61 | 90 | 97 | 77 | 18 |
| NS(=O)(=O)c1ccc(N/N=C2\C(=O)Nc3ccc(C(=O)NCc4ccncc4)cc32)cc1 [GW300657X] | 66 | 13 | 12 | 84 | 77 | 13 | 75 | 100 | 46 | 99 |
| CCS(=O)(=O)c1ccc(OC)c(Nc2ncc(-c3cccc(F)c3)o2)c1 [GW621970X] | 100 | 99 | 100 | 100 | 100 | 85 | 100 | 100 | 100 | 100 |
| Cc1cc(O)cc(C)c1/C=C/c1cncc(C(N)=O)c1 [GW435821X] | 100 | 97 | 100 | 100 | 100 | 100 | 72 | 100 | 100 | 100 |
